From PubChem BioAssay (NCI)
The panel holds about 83,000 compounds, 20% with a hit somewhere; the sample as a whole holds those more often.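 Single-dose data. Exposure time 48 hours. Values below 10 considered active.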 Calls of active or inactive are those of the source.

Columns and labels:
Experiment in all cases: NCI-60 one-dose screen, 48 h (100 = growth as untreated, 0 = no growth, -100 = all killed)
Details in all cases: 10 µM unless noted
[1] = system: SR leukemia
[2] = system: RPMI-8226 leukemia
[3] = system: OVCAR-8 ovarian
[4] = system: OVCAR-5 ovarian
[5] = system: OVCAR-4 ovarian
[6] = system: SK-OV-3 ovarian
[7] = system: IGROV1 ovarian
[8] = system: OVCAR-3 ovarian
[9] = system: HS 578T breast
[10] = system: NCI/ADR-RES ovarian

Measured: growth

CN(C)CCCC1(c2ccc(F)cc2)OCc2cc(-c3cccc4[nH]ccc34)ccc21 (stereo not given)
inactive: [2] 39.7% | [3] 20.5% | [4] 70.1% | [5] 30.9% | [6] 52.5% | [7] 20.2% | [8] 31% | [9] 31.7% | [10] 25.9%
active: [1] -14.9%

N#CC1CCc2c(c(-c3cn[nH]c3C(F)(F)F)nc3c(F)cc4[nH]ncc4c23)C1 (stereo not given)
inactive: [1] 14.5% | [2] 34.6% | [3] 43% | [4] 63.2% | [5] 59.7% | [8] 16.6% | [10] 92.4%
active: [6] -1.91% | [7] -4.43% | [9] -8.7%

O=[N+]([O-])c1ccc(-c2nc(N3CCOCC3)c3c4c(sc3n2)CCCC4)cc1
inactive: [1] 76.4% | [2] 109% | [3] 99.8% | [4] 95.4% | [5] 92.2% | [6] 81.2% | [7] 75.2% | [8] 93.8% | [9] 90.7% | [10] 102%

C#CCn1cnc2c(Nc3cccc(NC(=O)C=C)c3)ncnc21
inactive: [1] 68.5% | [2] 81.9% | [3] 76.2% | [4] 82% | [5] 86.6% | [6] 73.5% | [7] 74.8% | [8] 88.5% | [9] 74.5% | [10] 92.5%

O=C(NCCCCNC(=O)OCc1ccc2c(Cl)cc(Cl)c(O)c2n1)OCc1ccc2c(Cl)cc(Cl)c(O)c2n1
inactive: [1] 17% | [2] 25% | [3] 11.2% | [4] 38.6% | [5] 38.9% | [6] 30.5% | [7] 11.1% | [9] 21.9%
active: [8] -40.3% | [10] 3.44%

c1cnc2[nH]cc(-c3csc(-c4cn(CCCN5CCOCC5)c5ccccc45)n3)c2c1
inactive: [2] 24.4% | [3] 62.4% | [4] 62.1% | [5] 45.1% | [6] 73.4% | [7] 35.3% | [8] 64.4% | [9] 28.5% | [10] 60.1%
active: [1] 2.93%

CC(=O)[C@@H]1CCC=C2CC[C@]3(C)[C@@H](CC[C@@H]4[C@@]5(C)CCCNC(C)(C)[C@@H]5CC[C@]43C)[C@H]21
active: [1] -45.2% | [2] -49.2% | [3] -84.4% | [5] -67.5% | [7] -94.2% | [8] -93.3% | [9] -30.9% | [10] -52.2%
inactive: [4] 16.8% | [6] 93%

CCOC(=O)C1=NN(c2ccccc2)C(=O)/C1=C\N1C(=O)CC(=O)NC1=S
inactive: [1] 92.6% | [2] 93.1% | [3] 100% | [4] 104% | [5] 52.7% | [6] 97.5% | [7] 106% | [8] 101% | [9] 102% | [10] 95.9%

COC(=O)c1ccc2c(c1)C(=O)c1c-2n(CCCN)c(=O)c2cc([N+](=O)[O-])ccc12
active: [1] -45.3% | [2] -40.4% | [3] -65.3% | [4] -74.2% | [5] -77.1% | [6] -81.8% | [7] -81.7% | [8] -93.2% | [9] -71% | [10] -39.4%

CC1=C(CCC(C)N(C)Cc2ccc(OCCCN3CCCC3)cc2)C(C)(C)CCC1 (stereo not given)
inactive: [3] 45.7% | [4] 25.4% | [5] 60.2% | [6] 36.5% | [7] 42.9% | [8] 23.6% | [9] 36.4% | [10] 63%
active: [1] -24.9% | [2] -14.3%

C1=C(N2CCCC2)CCC1
inactive: [1] 112% | [2] 95.4% | [3] 104% | [4] 86.2% | [5] 98.8% | [6] 131% | [7] 108% | [8] 106% | [9] 102% | [10] 104%

Fc1cc(F)cc(C(c2c[nH]c3ccccc23)c2c[nH]c3ccccc23)c1
inactive: [1] 106% | [2] 95.2% | [3] 102% | [4] 88.8% | [5] 116% | [6] 117% | [8] 112% | [9] 82% | [10] 92.2%
active: [7] -6.52%

S=C(Nc1ccc(-c2nc(N3CCOCC3)c3cccn3n2)cc1)Nc1cccnc1
inactive: [1] 36.7% | [2] 19% | [3] 14.8% | [4] 35.2% | [5] 43.2% | [6] 21.5% | [7] 11% | [8] 39.6% | [9] 12.8% | [10] 26.3%

O=Nc1c(-c2c(O)[nH]c3ncccc23)[nH]c2ccccc12
active: [6] 6.5% | [7] -25.3% | [9] -9.72%
inactive: [1] 32.8% | [2] 69.5% | [3] 79.6% | [4] 67.7% | [5] 66.7% | [8] 69.3% | [10] 71.8%

CCCCNC(=O)Oc1ccc(/C(=C(/CC)Cc2ccccc2)c2ccc(OCCN3CCCCCC3)cc2)cc1
active: [1] -24.6% | [2] -27.6%
inactive: [3] 14% | [4] 73.6% | [5] 32.9% | [6] 82.7% | [7] 42.3% | [8] 72.2% | [9] 56.6% | [10] 53.8%

COc1ccc(-c2nnc3n(C)c(=O)c4ccccc4n23)cc1N
active: [8] 6.12%
inactive: [1] 21.7% | [2] 20% | [3] 33.6% | [4] 45.2% | [5] 59.3% | [6] 22% | [7] 51.9% | [9] 32% | [10] 22.8%

O=c1oc2ccccc2cc1C1=NN=C(SCc2ccccc2)SC1
inactive: [1] 89.4% | [2] 98.7% | [3] 101% | [4] 105% | [5] 88.9% | [6] 97.8% | [7] 101% | [8] 103% | [9] 103% | [10] 105%

CN[C@]12CC3(C=CC(=O)C=C3)O[C@@]1(Cc1ccc(OC)cc1)N(C)C(=O)N2
inactive: [3] 15.6% | [4] 18.3% | [5] 32.2% | [6] 85.7% | [8] 11.2% | [9] 96.8% | [10] 55.6%
active: [1] 8.34% | [2] -3.85% | [7] -28.4%

C=C1CC[C@@H]2[C@](C)(COC(C)=O)[C@H](OC(C)=O)CC[C@@]2(C)[C@@H]1CC(Sc1ccccc1)C1=CCOC1=O (stereo not given in full)
inactive: [3] 11.9% | [4] 39.8% | [5] 100% | [6] 57.7% | [7] 25.2% | [9] 54.2% | [10] 10.1%
active: [1] 2.9% | [2] -4.72% | [8] -84.2%

CCCCCC(=O)OCC(=O)O[C@@H]1C[C@]2(C(C)C)O[C@@]1(C)[C@@H]1CC[C@@H](C)[C@H]1[C@@H]2OC(=O)/C=C/c1ccccc1
inactive: [1] 76.3% | [2] 66.8% | [3] 19.9% | [4] 112% | [5] 75.7% | [6] 87.9% | [7] 86.7% | [8] 52.9% | [10] 21.7%
active: [9] -15.5%

Oc1c(Cl)cc(Cl)cc1/C=N/Nc1nnc(N/N=C/c2cc(Cl)cc(Cl)c2O)c2ccccc12
inactive: [3] 17.4% | [4] 40.4% | [6] 29.3% | [7] 13.1% | [8] 14.1% | [9] 31.6%
active: [1] 3.92% | [2] 0.393% | [5] 8.13% | [10] 1.78%
